In all, about 1,400 compounds went through this assay and about 30 (2%) were called active. Where a call stands in place of a potency, no number is given. Inconclusive results (about 15%) are left out. Calls follow the shape of the dose curve; as a rule, active = well fitted inhibition curve with a large enough effect; inconclusive = small, poorly fitted or top-dose-only effect; inactive = flat fitted curve, though single readings scatter. This excerpt belongs to a sample that is enriched for actives.
Experiment: Firefly Luciferase Counterscreen for Inhibitors of ATXN expression
Conditions: luminescence; series mostly up to 57.5 µM
Method in brief: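 Recombinant firefly luciferase at 10 nM final in 50 mM Tris pH 7.5, 10 mM MgCl2, 0.05% BSA, 0.01% Tween20 with substrate; compounds up to 57 uM final, 10 min room temperature, end-point luminescence. Buffer-only wells define 100% inhibition.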
Potency is read from the fitted curve at half-maximal effect.

Compound | Potency
Cc1nnc(SCC(N)=O)n1CC1CCCO1 (stereo not drawn) | inactive
CC1(C)Cc2ccccc2C2=NNC(=O)C2=N1 | inactive
COc1ccccc1/C=C/CN1CCCC(CO)(Cc2cccc(Cl)c2)C1 (stereo not drawn) | inactive
O=C(CNC(=O)c1ccc(F)cc1)N/N=C/c1cc(Br)ccc1OC(=O)/C=C/c1ccco1 | inactive
O=C(CN1C(=O)c2ccccc2S1(=O)=O)c1ccc(Cl)cc1Cl | 0.562 µM (active)
Cc1ccc(S(=O)(=O)Nc2ccc(O)c3cccnc23)cc1 | inactive
COc1cccc(CNc2nc(NCc3ccccc3)nc3ccsc23)c1 | inactive
CCC1=C(CC2NCCc3ccccc32)CC2c3cc(OC)c(OC)cc3CCN2C1 (stereo not drawn) | inactive
COc1ccc(-c2cc(C3CCN(c4ccc(C(C)=O)cc4[N+](=O)[O-])CC3)[nH]n2)cc1 | inactive
CC(C)c1ccc(S(=O)(=O)c2cc3cc(Br)ccc3oc2=O)cc1 | inactive
CN(C)CCCN(C(=O)c1ccc(S(=O)(=O)N(C)Cc2ccccc2)cc1)c1nc2cc3c(cc2s1)OCO3 | inactive
Cc1cc2oc3ccc(NCCC4CCCN4C)cc3c(=O)c2cc1C (stereo not drawn) | 6.31 µM (active)
CC(C)CC(N)c1csc(Nc2ccc(C(=O)N(C)Cc3ccccc3)cn2)n1 (stereo not drawn) | inactive
CN1CCC(NC(=O)c2cc(-c3cccc(Br)c3)nc3ccccc23)CC1 | inactive
Cn1c2ccccc2c(=O)c2c(=O)n(C3CCCCC3)c(-c3cccs3)nc21 | inactive
N#Cc1nc(Cc2cccc3ccccc23)oc1NCc1ccc(F)cc1 | inactive
CC(C)Nc1nc(NCCOc2ccccc2)c2sccc2n1 | inactive
Cc1cccc(NC(=O)c2cc(-c3ccccn3)nc3ccccc23)c1C | inactive
O=C(Nc1ccc(N2CCN(C(=O)c3cccs3)CC2)c(Cl)c1)c1cccnc1 | inactive

Compound | Potency
COC(=O)Cc1ccc(NC(=S)N2CCN(c3cc(Cl)ccc3C)CC2)cc1 | inactive
CCC(c1nnnn1C1CCCC1)N(Cc1cccs1)Cc1cc2cc(C)ccc2[nH]c1=O (stereo not drawn) | inactive
N=c1n(CCN2CCCCC2)c2ccccc2n1CC(O)c1ccc(Cl)c(Cl)c1 (stereo not drawn) | inactive
C(=N\Nc1ccc2nncn2n1)/c1ccccn1 | inactive
CC(OC(=O)c1cc(Br)ccc1O)C(=O)Nc1ccc(S(=O)(=O)N2CCCC2)cc1 (stereo not drawn) | inactive
Cc1ccc(NC(=O)CN2C(=O)c3ccccc3S2(=O)=O)cc1C | inactive
O=C(Nc1nc(-c2ccccn2)cs1)Nc1ccc(F)cc1F | 25.1 µM (active)
COc1ccccc1-c1cc2nc(-c3ccccc3)cc(N3CCN(C(=O)c4ccco4)CC3)n2n1 | inactive
CC1(C)Cc2ccccc2C(NNC(=O)c2ccccn2)=N1 | inactive
COc1ccc(S(=O)(=O)Nc2ccc(F)cc2)cc1N(C)S(=O)(=O)c1ccc(Cl)cc1 | inactive
COc1ccc(NC(=O)c2cc(-c3cc(Cl)ccc3OC)n[nH]2)cc1OC | inactive
COc1ccc(Cl)cc1C(Nc1cccnc1)c1ccc2cccnc2c1O (stereo not drawn) | inactive
Cn1c(=O)c2c(nc(CN3CCN(Cc4ccccc4)CC3)n2Cc2ccc(Cl)cc2)n(C)c1=O | inactive
COc1ccc(Nc2c3ccccc3nc3ccccc23)cc1 | inactive
NC(=O)c1cccc(-c2ccnc3c2CC(C(=O)Nc2cccc(Oc4ccccc4)c2)O3)c1 (stereo not drawn) | inactive
CC1(C)C(C=C(Cl)Cl)C1C(=O)Nc1ccc([N+](=O)[O-])cc1 (stereo not drawn) | inactive
COc1ccccc1NC(=O)CSc1n[nH]c(-c2ccccn2)n1 | inactive
Cc1ccc(C(NC(=O)C2CCN(Cc3ccc(Cl)c(Cl)c3)CC2)c2ccccn2)cc1 (stereo not drawn) | inactive
Cc1cc(C)nc(N/N=C2/CCCC/C2=C\c2ccccc2)n1 | inactive

Reference: PubChem BioAssay AID1745846 (National Center for Advancing Translational Sciences (NCATS), 2022)
